Four compounds from ChEMBL document CHEMBL1961873, “Compounds: GSK PKIS; Assays: Nanosyn kinase panel” (2012) can be followed below.

In assay [1] the target is Ribosomal protein S6 kinase alpha-6 (Homo sapiens) (UniProt Q9UK32). The conditions noted are these: at 1 µM.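 Further: each value is a mean inhibition of RSK4 from a GSK PKIS panel screen.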
Assay [2] concerns the target T1, Serine/threonine-protein kinase Sgk1 (Homo sapiens) (UniProt O00141).
T1 sequence (whole entry): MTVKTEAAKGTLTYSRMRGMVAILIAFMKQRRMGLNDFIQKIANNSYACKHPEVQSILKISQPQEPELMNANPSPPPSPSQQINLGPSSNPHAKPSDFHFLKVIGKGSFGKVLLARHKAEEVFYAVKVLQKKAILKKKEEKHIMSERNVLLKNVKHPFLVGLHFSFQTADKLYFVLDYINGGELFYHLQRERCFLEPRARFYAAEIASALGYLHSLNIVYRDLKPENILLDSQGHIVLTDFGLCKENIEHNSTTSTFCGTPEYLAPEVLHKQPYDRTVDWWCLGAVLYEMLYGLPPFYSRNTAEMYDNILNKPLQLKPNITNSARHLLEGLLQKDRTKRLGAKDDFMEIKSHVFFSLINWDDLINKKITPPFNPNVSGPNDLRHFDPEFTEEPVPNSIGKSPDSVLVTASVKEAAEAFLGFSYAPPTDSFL
The conditions noted are these: at 0.1 µM.

Assay [3] has as its target T1, Serine/threonine-protein kinase Sgk1 (Homo sapiens). As to conditions: at 1 µM.
The target of assay [4] is T2, Serine/threonine-protein kinase Sgk2 (Homo sapiens) (UniProt Q9HBY8).
T2 sequence (whole entry): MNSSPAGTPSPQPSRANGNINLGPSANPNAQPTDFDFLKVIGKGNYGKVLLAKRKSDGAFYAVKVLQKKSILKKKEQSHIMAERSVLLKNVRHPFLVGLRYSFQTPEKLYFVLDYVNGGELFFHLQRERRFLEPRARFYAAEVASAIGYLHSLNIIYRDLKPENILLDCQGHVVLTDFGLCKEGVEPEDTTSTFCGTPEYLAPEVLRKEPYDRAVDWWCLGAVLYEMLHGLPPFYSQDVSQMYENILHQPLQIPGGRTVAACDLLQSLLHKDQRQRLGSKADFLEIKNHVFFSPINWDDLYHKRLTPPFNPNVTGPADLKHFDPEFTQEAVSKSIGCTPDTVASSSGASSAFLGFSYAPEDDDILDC
As to conditions: at 0.1 µM.

In assay [5] the target is T2, Serine/threonine-protein kinase Sgk2 (Homo sapiens). The conditions noted are these: at 1 µM.
Assay [6] has as its target T3, Serine/threonine-protein kinase Sgk3 (Homo sapiens) (UniProt Q96BR1).
T3 sequence (whole entry): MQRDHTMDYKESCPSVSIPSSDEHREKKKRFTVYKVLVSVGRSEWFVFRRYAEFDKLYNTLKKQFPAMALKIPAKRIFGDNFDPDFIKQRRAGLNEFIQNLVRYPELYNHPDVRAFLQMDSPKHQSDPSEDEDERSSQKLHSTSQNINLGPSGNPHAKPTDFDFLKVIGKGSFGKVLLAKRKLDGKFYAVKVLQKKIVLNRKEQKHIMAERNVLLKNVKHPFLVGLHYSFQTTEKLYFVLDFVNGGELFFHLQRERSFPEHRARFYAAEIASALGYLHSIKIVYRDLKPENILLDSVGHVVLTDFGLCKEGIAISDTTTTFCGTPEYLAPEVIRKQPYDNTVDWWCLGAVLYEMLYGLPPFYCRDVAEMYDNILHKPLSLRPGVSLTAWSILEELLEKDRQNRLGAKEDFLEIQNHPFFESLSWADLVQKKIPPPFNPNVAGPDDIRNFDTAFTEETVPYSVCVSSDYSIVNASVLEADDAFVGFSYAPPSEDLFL
The conditions noted are these: at 0.1 µM.

The target of assay [7] is T3, Serine/threonine-protein kinase Sgk3 (Homo sapiens). As to conditions: at 1 µM.
The target of assay [8] is 5'-AMP-activated protein kinase catalytic subunit alpha-1 (Homo sapiens) (UniProt Q13131). The conditions noted are these: at 0.1 µM.
5'-AMP-activated protein kinase catalytic subunit alpha-1 (Homo sapiens), sequence (Q13131 whole entry, looked up): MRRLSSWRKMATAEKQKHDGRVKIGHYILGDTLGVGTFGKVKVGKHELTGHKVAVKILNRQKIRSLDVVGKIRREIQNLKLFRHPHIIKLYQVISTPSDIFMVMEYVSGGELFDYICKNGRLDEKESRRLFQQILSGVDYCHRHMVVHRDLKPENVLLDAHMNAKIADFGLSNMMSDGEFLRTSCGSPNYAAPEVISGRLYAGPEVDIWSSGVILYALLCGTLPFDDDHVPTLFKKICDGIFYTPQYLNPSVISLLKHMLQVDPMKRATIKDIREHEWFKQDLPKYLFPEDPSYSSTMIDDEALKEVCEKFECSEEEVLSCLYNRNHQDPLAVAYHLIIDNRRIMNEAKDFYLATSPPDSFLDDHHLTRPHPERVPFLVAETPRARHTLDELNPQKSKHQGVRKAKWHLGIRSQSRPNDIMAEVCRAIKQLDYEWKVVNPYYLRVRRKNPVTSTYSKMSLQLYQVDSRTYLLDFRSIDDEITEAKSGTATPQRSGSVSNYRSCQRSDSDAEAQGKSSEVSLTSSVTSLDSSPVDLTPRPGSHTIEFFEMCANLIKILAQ
Assay [9] has the same target. The conditions noted are these: at 1 µM.
In assay [10] the target is 5'-AMP-activated protein kinase catalytic subunit alpha-2 (Homo sapiens) (UniProt P54646). The conditions noted are these: at 0.1 µM.
5'-AMP-activated protein kinase catalytic subunit alpha-2 (Homo sapiens), sequence (P54646 whole entry, looked up): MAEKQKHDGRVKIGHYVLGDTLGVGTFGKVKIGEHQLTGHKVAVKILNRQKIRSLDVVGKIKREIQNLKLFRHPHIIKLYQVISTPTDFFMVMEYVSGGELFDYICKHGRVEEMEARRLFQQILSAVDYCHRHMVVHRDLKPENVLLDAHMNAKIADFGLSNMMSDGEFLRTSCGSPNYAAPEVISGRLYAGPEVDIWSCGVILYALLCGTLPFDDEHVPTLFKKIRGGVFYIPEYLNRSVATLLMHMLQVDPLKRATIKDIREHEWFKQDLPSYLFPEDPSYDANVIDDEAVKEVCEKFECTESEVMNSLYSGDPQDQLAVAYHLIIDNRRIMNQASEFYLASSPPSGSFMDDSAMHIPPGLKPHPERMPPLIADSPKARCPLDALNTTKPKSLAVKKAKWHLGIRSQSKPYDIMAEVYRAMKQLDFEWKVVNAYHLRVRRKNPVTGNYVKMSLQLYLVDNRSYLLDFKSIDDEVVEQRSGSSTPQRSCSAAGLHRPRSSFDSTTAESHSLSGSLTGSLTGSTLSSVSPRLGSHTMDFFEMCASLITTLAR
For assay [11] the target is unchanged. As to conditions: at 1 µM.
The target in assay [12] is T4, NUAK family SNF1-like kinase 1 (Homo sapiens) (UniProt O60285).
T4 sequence (whole entry): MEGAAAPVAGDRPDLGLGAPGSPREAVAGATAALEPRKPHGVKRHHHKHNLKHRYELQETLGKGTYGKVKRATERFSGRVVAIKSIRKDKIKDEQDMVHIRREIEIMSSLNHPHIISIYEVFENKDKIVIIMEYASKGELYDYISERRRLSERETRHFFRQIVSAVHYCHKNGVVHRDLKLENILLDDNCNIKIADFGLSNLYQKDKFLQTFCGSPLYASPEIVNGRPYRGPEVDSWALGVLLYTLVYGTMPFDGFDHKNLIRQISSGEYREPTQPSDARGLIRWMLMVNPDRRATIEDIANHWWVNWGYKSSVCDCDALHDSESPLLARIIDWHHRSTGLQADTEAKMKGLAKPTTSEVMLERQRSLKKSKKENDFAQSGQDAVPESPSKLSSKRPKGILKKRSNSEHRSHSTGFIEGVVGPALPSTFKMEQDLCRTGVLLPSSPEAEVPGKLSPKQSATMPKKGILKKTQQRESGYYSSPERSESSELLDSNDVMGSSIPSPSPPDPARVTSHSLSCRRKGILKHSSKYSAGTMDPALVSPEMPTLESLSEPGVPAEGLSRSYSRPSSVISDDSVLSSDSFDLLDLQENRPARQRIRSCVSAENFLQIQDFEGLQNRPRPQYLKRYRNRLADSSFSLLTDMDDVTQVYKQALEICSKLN
As to conditions: at 0.1 µM.

The target in assay [13] is T4, NUAK family SNF1-like kinase 1 (Homo sapiens). The conditions noted are these: at 1 µM.
Assay [14] addresses T5, Serine/threonine-protein kinase BRSK1 (Homo sapiens) (UniProt Q8TDC3).
T5 sequence (whole entry): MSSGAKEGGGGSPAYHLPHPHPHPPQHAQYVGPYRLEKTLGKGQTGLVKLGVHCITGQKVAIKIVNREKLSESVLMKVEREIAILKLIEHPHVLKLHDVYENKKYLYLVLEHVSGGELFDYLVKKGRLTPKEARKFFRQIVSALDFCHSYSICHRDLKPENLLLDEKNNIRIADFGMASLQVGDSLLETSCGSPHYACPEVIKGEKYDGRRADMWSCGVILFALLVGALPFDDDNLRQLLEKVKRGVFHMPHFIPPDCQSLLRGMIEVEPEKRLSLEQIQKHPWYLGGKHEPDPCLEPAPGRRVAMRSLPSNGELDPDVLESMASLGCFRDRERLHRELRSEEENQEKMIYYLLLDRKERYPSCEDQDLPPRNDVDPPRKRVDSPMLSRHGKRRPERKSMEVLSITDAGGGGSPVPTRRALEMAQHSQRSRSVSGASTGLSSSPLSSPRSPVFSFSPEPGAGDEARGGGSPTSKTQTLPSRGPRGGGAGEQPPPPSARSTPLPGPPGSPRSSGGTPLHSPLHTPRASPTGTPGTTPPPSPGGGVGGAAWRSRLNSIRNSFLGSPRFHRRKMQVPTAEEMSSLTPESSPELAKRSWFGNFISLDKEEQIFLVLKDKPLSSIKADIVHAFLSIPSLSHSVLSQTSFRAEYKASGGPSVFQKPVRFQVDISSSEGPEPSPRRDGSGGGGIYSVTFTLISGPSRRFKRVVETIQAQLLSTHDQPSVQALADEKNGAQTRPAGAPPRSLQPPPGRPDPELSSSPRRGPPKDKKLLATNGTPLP
The conditions noted are these: at 0.1 µM.

Assay [15] concerns the target T5, Serine/threonine-protein kinase BRSK1 (Homo sapiens). The conditions noted are these: at 1 µM.
Assay [16] addresses T6, Serine/threonine-protein kinase BRSK2 (Homo sapiens) (UniProt Q8IWQ3).
T6 sequence (whole entry): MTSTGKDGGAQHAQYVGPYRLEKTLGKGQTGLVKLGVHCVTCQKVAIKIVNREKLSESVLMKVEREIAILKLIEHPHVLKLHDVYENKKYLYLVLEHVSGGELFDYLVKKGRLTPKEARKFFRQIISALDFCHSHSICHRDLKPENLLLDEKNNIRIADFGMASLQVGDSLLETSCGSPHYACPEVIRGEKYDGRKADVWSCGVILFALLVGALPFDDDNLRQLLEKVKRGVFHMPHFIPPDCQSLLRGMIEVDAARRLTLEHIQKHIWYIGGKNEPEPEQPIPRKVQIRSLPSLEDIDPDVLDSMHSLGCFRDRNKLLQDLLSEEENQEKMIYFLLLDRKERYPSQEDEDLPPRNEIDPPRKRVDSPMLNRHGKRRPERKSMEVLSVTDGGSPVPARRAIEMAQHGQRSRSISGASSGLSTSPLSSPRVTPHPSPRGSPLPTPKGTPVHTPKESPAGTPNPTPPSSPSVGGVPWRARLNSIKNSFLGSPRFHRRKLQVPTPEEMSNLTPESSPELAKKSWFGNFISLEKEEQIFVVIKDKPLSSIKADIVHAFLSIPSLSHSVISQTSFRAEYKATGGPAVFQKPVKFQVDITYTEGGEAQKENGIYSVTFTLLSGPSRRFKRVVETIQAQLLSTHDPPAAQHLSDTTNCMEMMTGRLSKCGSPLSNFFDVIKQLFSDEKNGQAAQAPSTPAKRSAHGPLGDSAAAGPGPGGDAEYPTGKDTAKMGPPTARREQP
The conditions noted are these: at 0.1 µM.

The target in assay [17] is T6, Serine/threonine-protein kinase BRSK2 (Homo sapiens). As to conditions: at 1 µM.
In assay [18] the target is Calcium/calmodulin-dependent protein kinase type 1D (Homo sapiens) (UniProt Q8IU85). The conditions noted are these: at 0.1 µM.
Calcium/calmodulin-dependent protein kinase type 1D (Homo sapiens), sequence (Q8IU85 whole entry, looked up): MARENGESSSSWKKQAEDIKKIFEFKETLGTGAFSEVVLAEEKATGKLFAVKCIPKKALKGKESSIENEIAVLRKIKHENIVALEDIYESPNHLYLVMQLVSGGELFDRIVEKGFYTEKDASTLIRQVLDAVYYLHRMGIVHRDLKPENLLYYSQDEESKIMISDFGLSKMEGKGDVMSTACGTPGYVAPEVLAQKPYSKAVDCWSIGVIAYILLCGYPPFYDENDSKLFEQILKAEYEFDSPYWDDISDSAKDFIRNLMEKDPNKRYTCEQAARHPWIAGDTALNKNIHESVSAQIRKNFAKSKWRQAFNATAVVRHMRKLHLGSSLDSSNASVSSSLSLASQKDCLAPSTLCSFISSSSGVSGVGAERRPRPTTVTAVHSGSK
The target is the same in assay [19]. The conditions noted are these: at 1 µM.
Assay [20] has as its target Calcium/calmodulin-dependent protein kinase type II subunit alpha (Homo sapiens) (UniProt Q9UQM7). The conditions noted are these: at 0.1 µM.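 Further: reported values are averages (mean inhibition of CAMK2A).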

Molecules are shown by their SMILES.

Ribosomal protein S6 kinase alpha-6 (Homo sapiens), sequence (Q9UK32 whole entry): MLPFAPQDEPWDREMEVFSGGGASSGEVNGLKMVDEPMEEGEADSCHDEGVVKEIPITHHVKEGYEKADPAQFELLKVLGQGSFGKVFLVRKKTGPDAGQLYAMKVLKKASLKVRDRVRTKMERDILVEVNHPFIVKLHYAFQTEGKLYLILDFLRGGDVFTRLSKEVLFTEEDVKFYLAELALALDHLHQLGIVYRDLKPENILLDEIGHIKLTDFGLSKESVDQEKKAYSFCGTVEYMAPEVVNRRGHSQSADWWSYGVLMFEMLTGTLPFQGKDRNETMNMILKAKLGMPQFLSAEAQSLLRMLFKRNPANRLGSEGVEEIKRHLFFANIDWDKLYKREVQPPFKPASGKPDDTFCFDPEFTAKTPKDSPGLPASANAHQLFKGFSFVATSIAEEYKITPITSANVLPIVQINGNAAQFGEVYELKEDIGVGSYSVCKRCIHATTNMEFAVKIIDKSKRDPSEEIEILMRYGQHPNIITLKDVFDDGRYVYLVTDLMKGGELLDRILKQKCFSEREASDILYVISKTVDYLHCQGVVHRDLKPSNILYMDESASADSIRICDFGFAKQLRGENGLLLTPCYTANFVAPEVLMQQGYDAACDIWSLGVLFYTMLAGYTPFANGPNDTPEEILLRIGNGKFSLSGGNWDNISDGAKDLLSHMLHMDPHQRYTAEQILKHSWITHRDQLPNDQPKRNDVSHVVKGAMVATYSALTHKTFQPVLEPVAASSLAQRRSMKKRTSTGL
Calcium/calmodulin-dependent protein kinase type II subunit alpha (Homo sapiens), sequence (Q9UQM7 whole entry): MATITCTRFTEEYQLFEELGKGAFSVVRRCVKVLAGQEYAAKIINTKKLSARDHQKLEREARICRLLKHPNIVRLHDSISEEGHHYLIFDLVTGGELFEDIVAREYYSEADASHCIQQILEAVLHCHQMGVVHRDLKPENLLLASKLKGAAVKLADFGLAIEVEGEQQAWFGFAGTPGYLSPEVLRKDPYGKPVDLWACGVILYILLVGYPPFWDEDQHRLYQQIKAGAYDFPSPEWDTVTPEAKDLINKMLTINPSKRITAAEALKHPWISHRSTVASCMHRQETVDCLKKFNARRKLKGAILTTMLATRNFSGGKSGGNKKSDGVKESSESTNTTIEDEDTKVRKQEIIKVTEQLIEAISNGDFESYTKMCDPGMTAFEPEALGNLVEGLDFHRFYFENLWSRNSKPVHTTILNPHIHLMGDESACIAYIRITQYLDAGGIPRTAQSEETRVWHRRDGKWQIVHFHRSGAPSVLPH

For `COc1cc2ncn(-c3cc(OCc4ccccc4C(F)(F)F)c(C(=O)N(C)C)s3)c2cc1OC`, the inhibition in assay [1] is 0.1%; in [2], 0.62%; in [3] it was 1.02%; in [4], 1.9%; in assay [5] it was -0.51%; in assay [6], 0.08%. Further, the inhibition was -0.88% in assay [7]; -0.68% in assay [8]; -0.02% in assay [9]; -0.26% in assay [10]; 1.18% in assay [11]; 1.04% in [12]. Besides, the inhibition in assay [13] was 14.8%; in [14] it was -0.38%; in assay [15], 2.7%; in assay [16], 0.49%; in [17] it was 8.59%; in assay [18], -0.9%. In addition, the inhibition in assay [19] was 0.6%; in assay [20], -1.75%.

As for `CN(C)CCOc1ccc(-c2nc(-c3ccncc3)c(-c3ccc4c(c3)CC/C4=N\O)[nH]2)cc1`, the inhibition in [1] is 2.06%; in assay [2], 2.17%; in assay [3], 4.78%; in assay [4] it was 2.44%; in assay [5], 5.4%; in [6], 2.89%. Further, the inhibition in assay [7] is 4.02%; in assay [8] it was 2.12%; in [9], 5.29%; in assay [10], -0.6%; in [11], 2.75%; in [12] it was 1.23%. Moreover, the inhibition is 8.79% in [13]; -0.13% in [14]; 1.11% in [15]; 0.6% in assay [16]; 3.51% in assay [17]; 0.25% in assay [18]. Besides, the inhibition in [19] stood at 1.72%; in assay [20], 2.79%.

Consider `CCCN1CCC(c2ccc(Nc3nc(Nc4cc(F)ccc4C(N)=O)c4cc[nH]c4n3)c(OC)c2)CC1`, for which the inhibition in assay [1] amounted to 63.4%; in assay [2], 3.17%; in assay [3] it was 13.8%; in assay [4], 4.48%; in assay [5], 5.14%; in assay [6], 3.22%. Also, the inhibition in assay [7] is 4.03%; in [8] it was 5.5%; in assay [9], 26.9%; in assay [10], 3.42%; in assay [11] it was 13.2%; in [12], 31.8%. The inhibition in assay [13] is 62.8%; in assay [14], 0.82%; in assay [15], 2.49%; in assay [16], 2.24%; in assay [17] it was 6.88%; in assay [18] it was 22.9%. For the same compound, the inhibition in [19] was 71.5%; in assay [20] it was 8.79%.

As to `c1ccc(-c2nc3n(c2-c2ccc4c(c2)OCO4)CCC3)nc1`, the inhibition came out at 0.77% in assay [1]; 1.69% in assay [2]; 3.45% in [3]; 2.66% in assay [4]; 2.94% in assay [5]; 2.37% in assay [6]. For the same compound, the inhibition is 3.36% in assay [7]; 1.01% in assay [8]; 2.34% in [9]; 3.38% in assay [10]; 3.64% in [11]; 4.41% in assay [12]. Further, the inhibition in [13] is -1.66%; in assay [14], 1.42%; in assay [15] it was 2.54%; in assay [16] it was 1.52%; in assay [17], 4.23%; in [18] it was 0.16%. For the same compound, the inhibition in [19] was 0.16%; in [20], -0.46%.
